Screens deposited in PubChem BioAssay by National Center for Advancing Translational Sciences (NCATS).
Only some compounds are listed: those with a hit (about 13% of all), similar ones and a draw of the others.
ALDH1A1 block – qHTS Assay for Inhibitors of Aldehyde Dehydrogenase 1 (ALDH1A1) | Aldehyde dehydrogenase 1A1 (Homo sapiens), P00352 | Purified ALDH1A1, NADH fluorescence, propionaldehyde substrate | Potency, µM (series often up to 75.3 µM), usual class: inhibitors | 7.3% of 220,000 active; active = well fitted inhibition curve with a large enough effect, not every such curve was filed as active; inconclusive = small, poorly fitted or top-dose-only effect, or another doubt; inactive = no such curve, though single readings can be large or run the other way
Target sequence (P00352 whole entry, looked up): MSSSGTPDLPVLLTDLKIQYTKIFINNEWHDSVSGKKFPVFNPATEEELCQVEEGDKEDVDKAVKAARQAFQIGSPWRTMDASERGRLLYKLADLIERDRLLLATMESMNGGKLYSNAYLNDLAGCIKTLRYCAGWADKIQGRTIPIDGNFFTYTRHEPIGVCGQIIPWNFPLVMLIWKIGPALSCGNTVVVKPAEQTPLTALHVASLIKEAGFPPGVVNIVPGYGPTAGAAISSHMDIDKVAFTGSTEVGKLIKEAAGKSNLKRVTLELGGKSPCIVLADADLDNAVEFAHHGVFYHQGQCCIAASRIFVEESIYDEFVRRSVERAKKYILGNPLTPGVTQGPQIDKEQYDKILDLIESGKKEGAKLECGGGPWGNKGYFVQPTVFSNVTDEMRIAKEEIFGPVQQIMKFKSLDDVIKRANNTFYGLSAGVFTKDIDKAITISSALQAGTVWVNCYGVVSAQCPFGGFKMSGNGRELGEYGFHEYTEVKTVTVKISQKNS
G9a inh – qHTS Assay for Inhibitors of Histone Lysine Methyltransferase G9a. G9a H3K9 monomethylation, AlphaScreen, 2 h. AID 504332, 2011. 8.8% of 350,000 active. Histone-lysine N-methyltransferase EHMT2 (Homo sapiens), Q96KQ7. Potency, µM (highest dose often 102 µM), usual class: inhibitors; note: nearly all actives have a fitted effect of over 75% in size
Target sequence (Q96KQ7 913-1193 limits assumed): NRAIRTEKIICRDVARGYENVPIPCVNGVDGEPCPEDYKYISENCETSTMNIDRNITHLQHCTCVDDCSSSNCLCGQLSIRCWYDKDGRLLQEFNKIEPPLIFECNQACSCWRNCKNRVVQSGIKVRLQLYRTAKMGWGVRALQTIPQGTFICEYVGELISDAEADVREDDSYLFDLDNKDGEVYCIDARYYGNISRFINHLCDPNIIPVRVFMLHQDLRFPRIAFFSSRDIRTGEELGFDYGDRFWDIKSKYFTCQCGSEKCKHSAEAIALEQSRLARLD
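AlphaScreen read-out: biotin-H3K9 peptide (500 nM) methylation by 20 nM enzyme with 20 uM SAM, 2 h at room temperature after 15 min compound preincubation; anti-monomethyl H3K9 antibody plus donor/acceptor beads, 10 min dark.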
LMNA splice mod – qHTS Assay for Modulators of Lamin A Splicing. HeLa LMNA splicing GFP/RFP minigene ratio, 48 h. Potency, µM (series often up to 46.1 µM), usual class: inhibitors. 0.01% of 200,000 active. AID 1487, 2009; active = well fitted inhibition curve with a large enough effect in the signal ratio, with a control signal flat, not every such curve was filed as active; inconclusive = small, poorly fitted or top-dose-only effect, or effect the other way, or a change in a side signal; the % refers to the signal ratio
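Read-out is the ratio of GFP to DsRed2 object intensity, acquired by 488 nm laser-scanning cytometry on HeLa lamin A-EGFP minigene reporter cells. Compound incubation 48 hrs at 37 °C in Opti-MEM with 2% FBS; DMSO 0.5% final.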
Sfp PPTase inh – qHTS Assay for Inhibitors of Bacillus subtilis Sfp phosphopantetheinyl transferase (PPTase); 4'-phosphopantetheinyl transferase ffp (Bacillus subtilis), Q9F4F7; Biochemical Sfp PPTase activity, qHTS; Potency, µM, hits mostly inhibitors; 3.5% of 310,000 active; AID 1490, 2009;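 note: the enzyme is Sfp with the accession as filed and its product quenches rhodamine fluorescence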
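Compounds were incubated with enzyme (final 15 nM) for 15 min at room temperature before substrate addition started the reaction. Fluorescence at 525 nm excitation, 598 nm emission was recorded immediately and after 30 minutes.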
miR-21 reporter – qHTS Assay for Modulators of miRNAs and/orActivators of miR-21; HeLa miR-21 FLuc reporter, luciferase, 48 h; Potency, µM (titrated, usually from 38.3 µM), most hits filed as activators; 340,000 tested, under 10 active; AID 2288, 2010;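 note: miR-21 action dims this reporter so a rising signal means less miR-21 action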
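HeLa cells endogenously expressing miR-21, stably carrying CMV-driven firefly luciferase with a downstream miR-21 binding site, 2000 cells/well. Titrations up to approximately 40 uM, 48 hours; luciferase luminescence read.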
KDM4E inh – qHTS Assay for Inhibitors of Human Jumonji Domain Containing 2E (JMJD2E). Potency, µM (doses to about 57.1 µM), hits mostly inhibitors. AID 2147, 2009. Lysine-specific demethylase 4E (Homo sapiens), B2RXH2. JMJD2E catalytic domain, FDH-coupled NADH fluorescence (FDH is formaldehyde dehydrogenase). 1.6% of 230,000 active; active = well fitted inhibition curve with a large enough effect, not every such curve was filed as active; inconclusive = small, poorly fitted or top-dose-only effect, or another doubt; inactive = no such curve, though single readings can be large or run the other way; note: nearly all actives have a fitted effect of over 50% in size
Numbers stand for hits; – = inactive; ? = inconclusive; · = not tested or not shown; ! = not active in a repeat; [ ] = remark or other dose. Unless noted, calls come from the whole dose curve; as a rule, active = well fitted curve in the direction sought with a large enough effect; inconclusive = small, poorly fitted or top-dose-only effect, or another doubt; inactive = no such curve, though single readings can be large; an effect the other way counts as inactive or inconclusive.

SMILES | ALDH1A1 block | G9a inh | LMNA splice mod | Sfp PPTase inh | miR-21 reporter | KDM4E inh
N#CCCN(C(=O)COC(=O)C12CC3CC(CC(O)(C3)C1)C2)c1ccc(F)cc1 | · | 1.4µM | · | · | · | ·
CS/C(=C\[N+](=O)[O-])Nc1ccc(Cl)cc1 | ? | 11.2µM | – | – | – | –
COc1ccc(N=Nc2ccc3ccccc3c2)c(O)c1 | · | 10µM | · | ? | – | ·
Cc1ccc2cc(C3CC(c4ccco4)=NN3S(=O)(=O)c3ccccc3)c(Cl)nc2c1 (stereo not given) | ? | 50µM | ? | – | – | –
Cc1cccc(C)c1-n1c(C)cc(/C=N/NC(=O)CSc2ncccn2)c1C | 10µM | – | – | ? | – | –
CC(CCc1ccccc1)NC(=O)C1CCCN(c2nnc(-n3cccc3)s2)C1 (stereo not given) | – | – | – | – | – | –
O=C(O)CCCN1C(=O)/C(=C\C(Cl)=C\c2ccccc2)SC1=S | · | 14µM | · | – | ? | ·
Cc1ccc(/C=N/n2c(-c3cccc(Cl)c3)n[nH]c2=S)o1 | · | 1µM | · | – | – | –
N#Cc1nc(-c2cccs2)oc1NCCc1ccccc1 | ? | 35µM | – | – | – | ?
ON1C(c2ccc(Cl)cc2Cl)N(O)[C@H]2CCCC[C@H]21 (stereo not given in full) | – | 50.1µM | – | – | – | –
N#Cc1c(NC(=O)c2cnccn2)sc2c1CCCC2 | 14.1µM | ? | ? | 25.1µM | – | ?
Cc1ccc(Cl)cc1NC(C#N)c1ccccc1 (stereo not given) | · | – | · | – | – | –
COc1cccc(N2CCN(Cc3ccco3)CC2)c1 | · | · | · | – | – | ·
COc1cccc(N2CCN(C(=O)c3ccc4ccccc4c3)CC2)c1 | · | 50.1µM | · | · | · | ·
COCCn1c(C)cc(C2=NNC(=NC(C)(C)C)SC2)c1C | ? | ? | · | – | – | ?
CCN(CC)S(=O)(=O)c1ccc(N2CCOCC2)c(NC(=O)c2cc(C)cc(C)c2)c1 | ? | – | – | – | – | –
Cc1cccc(-n2ccnc2SCC(=O)Nc2cccc3ccccc23)c1 | · | 13µM | ? | · | – | ·
Cc1ccc(-c2[nH]nc3c2C(c2cccnc2)C(C#N)=C(N)O3)cc1 (stereo not given) | · | – | · | – | – | –
Cc1cccc(CN2CCN(C(C)C(=O)NC(C)c3ccccc3)CC2)c1 (stereo not given) | · | 45µM | · | 63µM | – | ·
CC(=O)CSc1nc2ccccc2s1 | – | –[12.7 µM] | – | – | – | –
CNC(=O)COc1coc(CN2CCN(c3cccc(Cl)c3)CC2)cc1=O | · | – | · | – | – | ·
C/C(CC(=O)Nc1ccc(N(C)C)cc1)=N\NC(=O)Cc1csc(N)n1 | – | 45µM | – | ? | – | –
CC(NC(=O)Cc1ccc(S(=O)(=O)N2CCOCC2)s1)c1ccc(Cl)c(Cl)c1 (stereo not given) | · | – | · | · | · | ·
Cc1ccnc(NS(=O)(=O)c2ccc(NC(=O)C(C)(C)Oc3ccc(Cl)cc3)cc2)n1 | · | ? | · | · | – | ·
Cc1ccc(/C([O-])=C(/C(=S)NCc2ccccc2)[n+]2cccc(CO)c2)cc1[N+](=O)[O-] | 8.9µM | 28µM | ? | ? | – | –
SMILES | ALDH1A1 block | G9a inh | LMNA splice mod | Sfp PPTase inh | miR-21 reporter | KDM4E inh
Cc1ccc(NC(=O)C2C3C=CC4(CN(Cc5cccnc5)C(=O)C24)O3)cc1F (stereo not given) | ? | 45µM | – | – | – | –
CCOc1ccc(NC(=O)CSc2nnc(-c3ccccn3)n2N)cc1 | 11µM | – | – | – | – | –
CCOc1ccccc1CN1CCNC(=O)C1CC(=O)N(C)C1CCOCC1 (stereo not given) | · | ? | · | – | – | ·
CCOc1ccccc1C(=O)NC(C)c1ccc(-n2ccnc2)cc1 (stereo not given) | · | – | · | – | – | ·
NNC(=O)c1ccc(CSc2n[nH]c(=O)[nH]c2=O)cc1 | · | 3.98µM | · | – | – | –
O=C(NCC1CCCO1)c1ccc(C(=O)NCC2CCCO2)cc1 (stereo not given) | – | ? | – | – | – | –
Cc1ccc(S(=O)(=O)N2CCCCC2CCNC(=O)C(=O)NCC2CCCO2)cc1 (stereo not given) | · | – | · | · | · | ·
Cc1ccn2c(/C=N/OCc3ccc(F)cc3)c(-c3ccc(Cl)cc3)nc2c1 | 22µM | – | – | ? | – | –
Cc1occc1-c1nnc(SCC(=O)NCCc2ccccc2)n1C(C)c1ccccc1 (stereo not given) | ? | 56µM | – | – | – | –
CCOc1ccccc1CNC(=O)c1ccc(NC(=O)C2=CSCCO2)cc1 | · | – | · | – | – | ·
COc1ccc(N=C2C(=O)Nc3c(C)cccc32)cc1 | 14µM | 50µM | – | – | – | –
CS(=O)(=O)N1N=C(c2ccco2)CC1c1cccc([N+](=O)[O-])c1 (stereo not given) | · | · | · | – | – | –
COc1ccc(Nc2ccc(OC)cc2)cc1 | · | · | · | 2.8µM | – | ?
Cc1cc(C)nc(SCC(=O)N/N=C/c2cc(C)n(-c3ccccc3C)c2C)n1 | 10µM | 50µM | ? | – | – | –
CCOc1ccc(OCCn2c(=S)[nH]c3ccccc32)cc1 | · | 7.08µM | · | – | – | ·
COc1cccc(Nc2ncc3nc(-c4cccs4)c(=O)n(C[C@H]4CCCO4)c3n2)c1 | – | –[0.501 µM] | – | – | · | ·
COc1cccc(-n2c(=O)c3sccc3n(Cc3cc(=O)n4cc(Cl)ccc4n3)c2=O)c1 | · | – | · | · | – | ·
COc1cccc(N=C(N)N=C(N)N)c1 | · | – | · | – | – | –
CCC(=O)C1CCCN(C(=O)CCc2nnc(-c3ccc(C(C)=O)s3)o2)C1 (stereo not given) | · | – | · | – | – | ·
CC1CCCCN1C(=O)CSc1nnc(-c2cccs2)o1 (stereo not given) | · | – | · | – | – | ·
Oc1c(C=Nc2ccccc2)sc(=S)n1Cc1ccccc1 | 1.4µM | – | – | – | – | –
O=C(O)CN1C(=O)/C(=C\c2cc(Br)ccc2OCc2ccc(F)cc2)SC1=S | · | 45µM | · | – | – | ·
O=C(NCCCl)C1Cc2c(ccc3ccccc23)O1 (stereo not given) | ? | 40µM | · | – | – | ?
CCOC(=O)c1c(C)c(-c2ccccc2)n(CC(=O)Nc2cc(C)ccc2OC)c1C | · | – | · | · | – | ·
COc1ccc(NCc2nc3ccccc3n2CCOc2ccc(C)cc2)cc1 | – | 14µM | ? | – | – | –
SMILES | ALDH1A1 block | G9a inh | LMNA splice mod | Sfp PPTase inh | miR-21 reporter | KDM4E inh
CCCCC1C(=O)N(c2ccccc2)N(c2ccc(O)cc2)C1=O (stereo not given) | ? | 3.5µM! | · | – | · | –
COc1ccc(CN2CCN(Cc3ccco3)CC2)cc1 | · | ? | · | ? | – | ·
COc1ccccc1/C=C1\SC(=S)N(NS(=O)(=O)c2ccccc2)C1=O | · | –[2.33 µM] | · | – | – | ·
COc1ccc(C(=O)CNc2ccccc2CO)cc1 | 14µM | ? | – | – | – | –
CCN(CC)S(=O)(=O)c1ccc(Cl)c(C(=O)NCc2ccccc2Cl)c1 | 7.9µM | – | ? | – | – | –
COc1ccc2c(c1)NC(c1ccc(Cl)cc1)=NC(c1cccs1)=N2 | · | ? | · | · | – | ·
COc1ccc(NC(=O)Cn2c3ccc(OC)cc3c3nc4n(c(=O)c32)CCS4)cc1 | · | · | · | – | – | ·
